Measurements published in PubChem BioAssay (NCI).
About 79,000 compounds went through this panel and 15% of them were active in at least one assay; those are over-represented in the sample as a whole. Values without a mark were called inactive. Activity calls are given as the source filed them. Cut-off read from the data, not from the text of the source: active = growth inhibition above about 70%; inactive = the rest.

Assays:
[1] = NCI Yeast Anticancer Drug Screen. Data for the rad50 strain (AID 155);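 note: 0% = growth of vehicle-only cultures of the same strain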; conditions: S. cerevisiae rad50 strain growth inhibition; at 50.0 µM; hits give high values
Summary of the method: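 Readout: growth inhibition relative to vehicle-treated cultures. Compound exposure was carried out in a genetically defined yeast strain deficient in DNA damage repair.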

[2] = NCI Yeast Anticancer Drug Screen. Data for the mec2-1 strain (AID 157); conditions: S. cerevisiae mec2-1 strain, at 50.0 µM, hits give high values
Summary of the method: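 Readout is yeast growth inhibition, normalised to vehicle-treated controls, in the mec2-1 strain exposed to compound.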

[3] = NCI Yeast Anticancer Drug Screen. Data for the sgs1 mgt1 strain (AID 161);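 note: 0% = growth of cultures given vehicle only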; conditions: S. cerevisiae sgs1 mgt1 strain, at 50.0 µM, hits give high values
Summary of the method: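 Growth of a repair-deficient yeast mutant was monitored after compound treatment and expressed as inhibition relative to vehicle-treated cultures.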

[4] = NCI Yeast Anticancer Drug Screen. Data for the cln2 rad14 strain (AID 165);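 note: 0% = growth equal to vehicle treated cultures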; conditions: S. cerevisiae cln2 rad14 strain, at 50.0 µM, hits give high values
Summary of the method: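 Relative to vehicle controls, growth inhibition of compound-treated cln2 rad14 yeast was recorded.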

[5] = NCI Yeast Anticancer Drug Screen. Data for the bub3 strain (AID 167); conditions: S. cerevisiae bub3 mutant strain, at 50.0 µM, hits give high values
Summary of the method: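 Readout: yeast growth inhibition, expressed relative to vehicle-only wells. The test organism is a mutant strain from a panel with lesions in DNA repair or checkpoint genes.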

[6] = NCI Yeast Anticancer Drug Screen. Data for the mlh1 rad18 strain (AID 175); conditions: S. cerevisiae mlh1 rad18 strain growth inhibition; at 50.0 µM; hits give high values
Summary of the method: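 Test agents were incubated with a yeast strain of defined genotype (DNA damage repair defect). Inhibition of growth was derived by comparison with vehicle-exposed cultures.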

SMILES	growth inhibition [1]	growth inhibition [2]	growth inhibition [3]	growth inhibition [4]	growth inhibition [5]	growth inhibition [6]
NCc1c(Cl)c(Cl)c(Cl)c(CN)c1Cl	21.3%	-14.2%	14.1%	11.9%	17.8%	19.5%
NC(=O)c1ccncc1	-5%	-7.3%	-13.1%	5.35%	-1.05%	-6%
c1ccc2c(c1)Nc1nc3ccccc3nc1N2	-40%	-5.7%	-33.8%	15.8%	-8%	16.9%
Nc1ccc(C(=O)Nc2cccc(OCc3nc(N)nc(N)c3-c3ccc(Cl)cc3)c2)cc1	16.6%	-6.15%	-16.2%	16.5%	2.3%	13.2%
N#CCCN(CCC#N)c1ccc(/C=C2\N=C(c3cc([N+](=O)[O-])ccc3Cl)N(NC(=O)CC(=O)Nc3ccccc3Cl)C2=O)cc1	-31%	-28.1%	-13.8%	2.5%	1.65%	-18.3%
O=C(Oc1c([N+](=O)[O-])cc(-c2ccccc2)cc1[N+](=O)[O-])c1ccccc1	22.7%	18.1%	9.05%	13.1%	20.1%	35.6%
O=C(O)C(=O)Cc1c[nH]c2ccccc12	1.2%	-7.55%	29.4%	7.3%	-11.1%	-3.7%
COCOc1ccc(C(=O)C(C)c2ccc(OCOC)cc2OCOC)c(O)c1 (configuration not stated)	39.4%	17.2%	26.8%	23.2%	40.8%	36.8%
c1ccc(C(=NN(CCCCN(N=C(c2ccccc2)c2ccccc2)c2ccccc2)c2ccccc2)c2ccccc2)cc1	28.6%	21.4%	-11.6%	6.4%	0.05%	19.9%
CCOc1ccc2c(c1)nc1ccccc1[n+]2C	21.6%	15.4%	22%	25.5%	52.4%	39.9%
C#CCOC(=O)c1ccc(OC(C)=O)cc1	-3.45%	1.45%	10.1%	3.45%	14.2%	-1.65%
O=C(NC(=S)Nc1ccc([N+](=O)[O-])cc1Cl)c1ccccc1F	14.2%	6.1%	20.1%	21.9%	24.1%	20.1%
N#C/C(=N\NC(=O)c1ccccc1)c1ccccc1	5.65%	4.9%	-3.7%	-32.5%	-8.3%	3.5%
NC(CS)=NCCc1nc2ccccc2[nH]1	12.6%	9.95%	-0.2%	-2.85%	7.6%	4.3%
CCN(CC)CCCC(C)Nc1c2ccccc2nc2cc(Cl)cc(Cl)c12 (configuration not stated)	17.6%	4.15%	3.1%	10.9%	9.6%	26.8%
CC(=O)O[C@H]1CC[C@]2(C)C3CC[C@]4(C)C([C@H](C)CCCC(C)C)CCC4[C@]3(/C=N/O)n3c(=O)n(-c4ccccc4)c(=O)n3[C@]2(/C=N\O)C1 (some centres not stated)	28%	35.2%	28.8%	9.7%	38.9%	45.4%
Oc1c(Cl)cc(Cl)cc1CN(Cc1cc(Cl)cc(Cl)c1O)c1ccccc1	15.8%	16.9%	40.8%	52.1%	27.1%	12.7%
CCCOC(=O)c1ccccc1Cl	31.1%	22.5%	23.1%	13.4%	11.6%	24.1%
COC(=O)Nc1ccc(NC(=O)c2cscn2)c(NC(=O)OC)n1	1.55%	2.7%	-2.3%	-4.05%	5.75%	-3.45%
NC(CCCCN=Cc1nc(-c2ccccc2)oc1O)C(=O)O (configuration not stated)	-33.6%	-52.3%	-50.6%	21.4%	-27.7%	-47.5%
O/N=C1\c2ccccc2-c2cccc(I)c21	23.4%	-5.25%	7.8%	1.5%	1.1%	5.5%

SMILES	growth inhibition [1]	growth inhibition [2]	growth inhibition [3]	growth inhibition [4]	growth inhibition [5]	growth inhibition [6]
C=C(Br)CN(C(C)=O)C1CCCCC1	-9.2%	-10.7%	8.05%	18.6%	15%	26.8%
COc1cccc(NCNC2Nc3ccccc3N2)c1	25.1%	10.1%	-0.75%	-23.4%	18.4%	19.8%
CC1(C)CC2C(C1=O)C1(C)CCCC2(C)C1=O (configuration not stated)	-11.8%	-7.1%	-26.6%	-14.8%	3%	-46.5%
CSC(N)=Nc1c(C)cccc1C	3.55%	22.9%	5.35%	-4.1%	2.9%	-16.7%
Cn1c(=O)c2ncn(CC(O)COc3ccccc3)c2n(C)c1=O (configuration not stated)	2.15%	3.1%	11.8%	-2.8%	25.9%	16.3%
Cc1ccc(C2C(Cl)C(=O)N2NC(=O)c2ccc(N)cc2)cc1 (configuration not stated)	-50.4%	-21.5%	-61.1%	-46.8%	-27.4%	-42%
CCCC(=O)SCC[N+](C)(C)C	-10.2%	-48.3%	15.4%	21.6%	-13.3%	4.5%
CC(=O)Nc1ccc(/C=C/c2csnn2)cc1	-7.8%	7.7%	11.9%	8.7%	-4.45%	-3.2%
S=C(SCc1nc(-c2ccc(Cl)cc2)no1)N1CCSCC1	-1.9%	-24.9%	17.9%	-2.6%	-3.25%	-9.4%
c1ccc(Nc2nnc(Nc3ccccc3)s2)cc1	-6.15%	21.6%	53%	-21.2%	3.9%	-21.1%
CC12CC1CCCC2OC(=O)c1cc([N+](=O)[O-])cc([N+](=O)[O-])c1 (configuration not stated)	4.75%	2.15%	-5.7%	-12.7%	-7.65%	-0.15%
CCOC(=O)c1ccc(N=NC2Sc3nc4ccccc4n3C2=O)cc1 (configuration not stated)	-23.6%	-2.4%	-2.65%	-51.4%	21.8%	-6.3%
COc1ccc(/C=C2\CN(C)Cc3c2nc(N)nc3-c2ccc(OC)cc2)cc1	2.05%	-13.1%	5.2%	38.1%	-5.5%	5.75%
CCOC(=O)c1ccc(NC(=O)c2cccc(Cl)c2)cc1	0.1%	-6.85%	-4.25%	-5.45%	9.5%	1.25%
CC[n+]1c(C)sc2cc(Cl)c(-c3ccccc3)cc21	23.4%	17.2%	30.4%	-6.25%	-3.25%	34.1%
Oc1c(Br)cc(Br)cc1/C=N/c1nc(-c2ccccc2)cs1	98.5% (active)	92.1% (active)	99% (active)	92.5% (active)	97.4% (active)	99% (active)
CC(=Nc1ccc(Cl)cc1)c1ccncc1	-31.9%	-14.5%	-14.8%	-6.4%	1.3%	-1.8%
COC(=O)c1cc(=O)[nH]c2c1c(=O)[nH]c(=O)n2C	5.7%	9%	-4.7%	-39.2%	7.1%	21.4%
Clc1cccc(-c2ncc(-c3ccccc3)o2)c1	8.7%	-3.8%	-0.6%	-29.2%	2.15%	19.1%
COc1cc(/C=N/NC2=NCCCN2)ccc1O	28.7%	13.2%	7.75%	-16.2%	0.7%	17.4%
Cc1c(Br)[n+](=O)c2ccccc2n1[O-]	1.6%	6.45%	17.4%	14.2%	11.9%	21.9%
